Screens deposited in PubChem BioAssay by National Center for Advancing Translational Sciences (NCATS).
Only a selection was taken, and hits are over-represented in it overall.
CHX counter = affects cycloheximide protein synthesis inhibition readout, counter-screen; cell reporter, cycloheximide protein synthesis inhibition counterscreen; max response, %; 12% of 300,000 active; AID 2314; in the data active = max response mostly above about 13%, no sharp cut-off; inactive = mostly below about 14%; also: read at 38.3 µM for the half of the compounds with a filed dose; 0% is about no effect
FBPA Giardia inh = inhibitors of Giardia lamblia fructose-1,6-bisphosphate aldolase | purified Giardia FBPA | Potency, µM (titrated, usually from 59.6 µM), for the others: top-dose activity, negative = inhibition, most hits filed as inhibitors | 0.71% of 290,000 active | AID 2451; also: potency is read from the fitted curve at half-maximal effect; % is scaled to controls: 0 for no effect and ±100 for the full control effect; nearly all actives have a fitted effect of over 55% in size
Target sequence (A8B2U2 whole entry, looked up): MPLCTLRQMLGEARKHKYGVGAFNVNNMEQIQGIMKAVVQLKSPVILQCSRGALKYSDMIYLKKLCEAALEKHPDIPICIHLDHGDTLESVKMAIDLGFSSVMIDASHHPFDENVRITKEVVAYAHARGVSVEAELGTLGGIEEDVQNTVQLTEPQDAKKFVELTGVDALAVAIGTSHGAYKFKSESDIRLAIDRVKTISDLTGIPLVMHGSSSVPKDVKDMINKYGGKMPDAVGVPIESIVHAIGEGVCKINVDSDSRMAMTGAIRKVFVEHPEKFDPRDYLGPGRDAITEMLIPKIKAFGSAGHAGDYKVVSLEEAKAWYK
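Giardia FBPA (40 nM reagent) was preincubated 10 min at RT with compound (up to 57.5 uM final), then substrate plus GAPDH/TPI/NAD/arsenate coupling system with diaphorase/resazurin was added; resorufin fluorescence (525/598 nm) was read after 20 min.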
LmPK inh = inhibitors of Leishmania mexicana pyruvate kinase; Q27686; purified LmPK, Kinase-Glo ATP luminescence, 1 h; Potency, µM (series often up to 57.5 µM), for the others: at the top dose activity change, negative = inhibition, usual class: inhibitors; 0.37% of 290,000 active; also: potency is read from the fitted curve at half-maximal effect; % is scaled to controls: 0 for no effect and ±100 for the full control effect
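ATP generated from ADP (0.1 mM) and PEP (0.5 mM) by 0.1 nM LmPK over 1 h at room temperature (pH 7.2 imidazole buffer) was detected by coupled luciferase luminescence. Values were normalized to uninhibited and no-enzyme wells.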
Sm TGR inh = S. mansoni TGR enzyme inhibition. Q962Y6. purified TGR, DTNB reduction, TNB absorbance 405 nm. Potency, µM (top dose mostly 114 µM), for inactives: top-dose activity change, negative = inhibition, hits mostly inhibitors. 3% of 360,000 active. AID 485364; also: potency is read from the fitted curve at half-maximal effect; % is scaled to controls: 0 for no effect and ±100 for the full control effect; nearly all actives have a fitted effect of over 60% in size
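TGR 20 nM + NADPH 100 uM (dispensed conc.), cpd preinc 15 min RT; start with NADPH (500 uM addition) then DTNB (15 mM addition). Kinetic TNB absorbance, 405 nm filter. Four-parameter Hill fit across titration.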
Shiga toxin inh = blocks Shiga toxin action in Vero cells; Vero cells, Shiga toxin protein synthesis inhibition reporter; inhibition, % at 38.7 µM; 9.2% of 290,000 active; AID 2315; in the data active = inhibition mostly above about 28%, no sharp cut-off; inactive = mostly below about 43%; also: 0% is about no effect
Tb PYK inh = inhibitors of Trypanosoma brucei pyruvate kinase | AID 624173 | Potency, µM (top dose mostly 76.8 µM), inactives show top-dose activity, negative = inhibition, actives largely listed as inhibitors | TbPYK enzyme, Kinase-Glo Plus ATP luminescence, 45 min | 0.12% of 410,000 active; also: potency is read from the fitted curve at half-maximal effect; % is scaled to controls: 0 for no effect and ±100 for the full control effect; nearly all actives have a fitted effect of over 50% in size
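Activity of T. brucei pyruvate kinase was followed by Kinase-Glo Plus luminescence after the enzyme reacted 45 min at room temperature with 130 uM ADP (final) and substrate. Test compounds were added before ADP at multiple concentrations.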
* hit, by the source's call; ? = inconclusive; . = not tested or not shown; [ ] = another dose, or the depositor's remark. Unless noted, calls follow the shape of the dose curve; as a rule, active = well fitted curve in the direction sought with a large enough effect; inconclusive = small, poorly fitted or top-dose-only effect, or another doubt; inactive = no such curve, though single readings can be large; an effect the other way counts as inactive or inconclusive.

SMILES | CHX counter | FBPA Giardia inh | LmPK inh | Sm TGR inh | Shiga toxin inh | Tb PYK inh
Clc1ccc(OCc2nnc(SCCN3CCCCC3)n2Cc2ccco2)cc1 | -3 | 8% | 2% | 25µM* | -17 | -2%
Nc1ncc2c(n1)CC(c1ccco1)CC2=O (configuration not stated) | -1 | -14% | -2% | 50µM* | -4 | -4%
Cc1oc(CSCC2CCCO2)cc1C(=O)O (configuration not stated) | 1 | -5% | -7% | -36% | -1 | 0%
CC(C)(C)C1CCc2c(sc3c2C(=O)NC(c2ccco2)N3)C1 (configuration not stated) | 34* | -15% | 2% | ? | 74* | ?
CN(CC(=O)Nc1cccc(Cl)c1)S(=O)(=O)c1ccc2[nH]c3c(c2c1)CCCC3 | . | . | . | -2% | . | -2%
COc1ccc([C@@H]2[C@@H]3C(=O)N(C(C)(C)C)C(=O)[C@@H]3[C@]3(C)C(=O)N(c4ccc(C(F)(F)F)cc4)C(=O)N23)cc1 | 21* | -13% | -1% | -20% | 24* | -3%
COc1ccc(CCN2C(=O)CC(Sc3ncccc3C(=O)O)C2=O)cc1OC (configuration not stated) | -3 | 2% | -3% | 11µM* | 0 | -6%
CCOc1ccc2oc(C(=O)N3CCN(Cc4ccccc4)CC3)c(C)c2c1 | 0 | -7% | 4% | -21% | -9 | -1%
CS(=O)(=O)NCCSc1nnnn1-c1ccccc1 | -1 | -1% | -10% | 9% | 1 | -8%
COc1cnc(-c2ccccn2)nc1Sc1ccc(C)cc1 | 5 | -6% | 0% | 2% | 7 | 3%
COc1ccccc1N1CCN(C(=O)c2cc3c(s2)CCCCC3)CC1 | 2 | . | -8% | 2% | -20 | -4%
CCCOc1nc(SCCC)nc2c1cnn2-c1ccccc1 | 3 | 5% | 1% | 32% | 10 | 2%
CC(=O)Nc1cc(-c2ccc(C(=O)NC3CC3)cc2)cn2c(-c3cccc(C(F)(F)F)c3)cnc12 | . | . | . | . | . | 6%
O=C(CC1Oc2ccccc2NC1=O)NC1CC1 (configuration not stated) | 5 | 2% | 3% | 79µM* | 24 | .
Cc1ccc2nc(N/C(=N/S(=O)(=O)c3ccc(F)cc3)c3ccccc3)sc2c1 | 48* | 6% | -10% | 13% | 132* | 0%
CCc1ccc2occ(CC(=O)Nc3c(C(=O)c4ccc(C)cc4)oc4ccccc34)c2c1 | . | . | . | -6% | . | -5%
CCCNC(=O)c1nnsc1Sc1ccc(Cl)cc1 | 23* | 4% | 1% | 0% | 87* | -2%
Cc1ccc(S(=O)(=O)Cc2ccc(C(=O)N3CCc4ccccc4C3)o2)cc1 | -8 | -3% | 1% | 40µM* | -12 | -4%
CCN1C/C(=C/c2ccc(N3CCOCC3)cc2)C(=O)/C(=C/c2ccc(N3CCOCC3)cc2)C1 | 26* | -16% | -3% | -20% | 36* | -3%
Cc1ncc(CN2CCC(n3nccc3NC(=O)c3ccccc3)CC2)s1 | -2 | 2% | 5% | 1% | -16 | 0%
O=[N+]([O-])c1c(Nc2ccc(O)cc2)cc(Cl)c2nonc12 | -8 | 5% | 0% | 0.32µM* | -6 | 1%
O=C(/C=C/Nc1ccccc1F)c1ccc(Br)cc1 | 61* | 4% | ? | -2% | 87* | -1%
Cc1nn(C)c(=O)n1-c1ccccc1 | -3 | 4% | 11% | 0% | -14 | 3%
Cc1cc(O)c(C(=O)/C=C/c2ccccc2)c(=O)o1 | 14 | -9% | -3% | ? | 44* | 1%
COc1ccc(NC(=O)C(Cl)=C(Cl)Cl)cn1 | 23* | -12% | 4% | 1% | 16 | 3%
SMILES | CHX counter | FBPA Giardia inh | LmPK inh | Sm TGR inh | Shiga toxin inh | Tb PYK inh
CC(=O)c1cc(C(=O)c2ccccc2)sc1Nc1ccccc1 | 48* | 6% | 3% | ? | 61* | -5%
O=C1NC(=S)NC(=O)C1=Cc1ccc(Br)s1 | 1 | -7% | 11% | 20µM* | -3 | ?
CCOc1ccc2oc(C(=O)O)c(C)c2c1 | 26* | 5% | 6% | -1% | 23 | 0%
O=C(CC(SCc1ccco1)c1ccc(O)cc1)c1cccs1 (configuration not stated) | 37* | -2% | -18% | 28µM* | 115* | -4%
O=C(Nc1ccc(S(=O)(=O)N2CCOCC2)cc1)c1ccc([N+](=O)[O-])o1 | 19* | -20% | -1% | 28µM* | 61* | -3%
Cc1ccc(CNC(=O)c2cccc(NC(=O)N3CCSc4ncccc43)c2)cc1 | . | . | . | 3% | . | 3%
O=C(COCc1cc(-c2ccc(F)cc2)on1)Nc1cc(Cl)cc(Cl)c1 | . | . | . | 8% | . | 0%
Cc1cc(N2CCOCC2)ccc1/C=C\[N+](=O)[O-] | -11 | 0% | -11% | 20µM* | -14 | -22%
CCCCC1CCC(CCCC(C)CCC(=O)O)CC1 (configuration not stated) | . | . | . | 11% | . | 1%
O=C(Nc1nnc([C@@H]2O[C@H](CO)[C@@H](O)[C@H]2O)s1)Nc1ccccc1C(F)(F)F | . | . | . | . | . | 1%
c1ccc(COc2ccc(OCCn3cncn3)cc2)cc1 | 25* | -5% | -12% | 2% | 54* | 3%
CCOc1ccc(OCCOCCn2c(-c3ccc(Cl)cc3)nc3ccccc3c2=O)cc1 | . | . | . | -2% | . | 0%
CN(C(=O)COC(=O)C1CCN(S(=O)(=O)c2ccc3c(c2)OCCO3)CC1)C1CCS(=O)(=O)C1 (configuration not stated) | . | . | . | 1% | . | 1%
CN(CC(=O)N1CCCCCC1)S(=O)(=O)c1ccc(Br)s1 | 33* | -1% | 1% | 0% | 80* | -1%
O=C(CSc1ccccn1)Nc1ccc2c(c1)C(=O)c1ccccc1C2=O | 43* | -9% | 0% | -17% | 20 | -10%
COc1cccc(OCc2cc(C(=O)N3C[C@H]4C[C@@H](C3)c3cccc(=O)n3C4)no2)c1 | 60* | -15% | 0% | ? | 52* | -4%
COc1ccc(C(=O)NCCn2cc(SCc3c(F)cccc3Cl)c3ccccc32)cc1 | . | . | . | 1% | . | 0%
Clc1ccccc1N1CCN(Cc2nnc(-c3ccccc3)o2)CC1 | . | . | . | 1% | . | 1%
CCCCc1ccc(NS(=O)(=O)c2ccc(N3CCCCS3(=O)=O)cc2)cc1 | . | . | . | 2% | . | 1%
COc1ccc(NC(=S)NC(=O)c2ccc3c(c2)OCCO3)cc1 | . | . | . | . | . | 0%
COc1ccc(-c2nc(C#N)c(NCCN(C)C)o2)cc1 | . | . | . | . | . | -3%
COc1ccc(S(=O)(=O)N2CCCCCC2)cc1NC(=O)Cc1n[nH]c(=O)c2ccccc12 | . | . | . | -16% | . | -3%
